PubChem BioAssay
For some assays here: Potency and affinity values are given separately. The source made the active and inactive calls. A call without a number means that no potency is given here. Unless noted, no rule for the calls is given here.

Tests used:
[1] = antimalarial activity against Dd2 strain (AID 2302;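 active = growth inhibition above 50% at the single 2 µM test dose, taken to imply half-maximal potency below 2 µM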); conditions: P. falciparum Dd2 in RBCs, LDH growth readout, 72 h; at 2 µM; active compounds read high
[2] = human hepatoma cell viability loss – ATP luminescence, cytotoxicity control for P. falciparum antimalarial project, primary screen (AID 2303;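 active = inhibition above 50%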); conditions: HepG2 viability, 24-48 h, at 10 µM, active compounds read high
[3] = target: L-lactate dehydrogenase (Plasmodium falciparum (isolate CDC / Honduras)) (UniProt Q27743); assay: PfLDH activity inhibition – cell lysate, 3D7 strain, counter-screen for P. falciparum growth inhibition project (AID 2304); conditions: P. falciparum 3D7 crude extract, LDH APAD/NBT absorbance; at 2 µM; active compounds read high
Sequence of L-lactate dehydrogenase (Plasmodium falciparum (isolate CDC / Honduras)) (Q27743 whole entry, looked up): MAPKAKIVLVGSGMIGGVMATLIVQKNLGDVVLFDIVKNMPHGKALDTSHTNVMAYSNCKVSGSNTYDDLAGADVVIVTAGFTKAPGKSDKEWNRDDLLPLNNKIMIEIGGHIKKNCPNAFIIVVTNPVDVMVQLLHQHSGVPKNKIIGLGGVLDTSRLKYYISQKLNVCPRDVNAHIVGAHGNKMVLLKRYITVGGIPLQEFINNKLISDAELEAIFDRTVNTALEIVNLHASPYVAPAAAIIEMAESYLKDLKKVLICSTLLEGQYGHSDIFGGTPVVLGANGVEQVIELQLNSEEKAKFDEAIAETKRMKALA

[4] = inhibition of 3D7 malaria parasite growth – strain 3D7 (AID 2306); conditions: P. falciparum 3D7 erythrocytic growth, LDH absorbance, 72 h; at 2 µM; active compounds read high
[5] = target: Calcium-dependent protein kinase 1 (Plasmodium falciparum (isolate 3D7)) (UniProt P62344); assay: PfCDPK1 kinase inhibitors, biochemical, TCAMS library (AID 1159585; cut-off not given, nearly all actives have IC50 up to about 0.98 µM;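 also: inhibitors leave more ATP so luminescence rises with inhibition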); conditions: recombinant PfCDPK1, Kinase-Glo ATP depletion luminescence
Sequence of Calcium-dependent protein kinase 1 (Plasmodium falciparum (isolate 3D7)) (P62344 whole entry, looked up): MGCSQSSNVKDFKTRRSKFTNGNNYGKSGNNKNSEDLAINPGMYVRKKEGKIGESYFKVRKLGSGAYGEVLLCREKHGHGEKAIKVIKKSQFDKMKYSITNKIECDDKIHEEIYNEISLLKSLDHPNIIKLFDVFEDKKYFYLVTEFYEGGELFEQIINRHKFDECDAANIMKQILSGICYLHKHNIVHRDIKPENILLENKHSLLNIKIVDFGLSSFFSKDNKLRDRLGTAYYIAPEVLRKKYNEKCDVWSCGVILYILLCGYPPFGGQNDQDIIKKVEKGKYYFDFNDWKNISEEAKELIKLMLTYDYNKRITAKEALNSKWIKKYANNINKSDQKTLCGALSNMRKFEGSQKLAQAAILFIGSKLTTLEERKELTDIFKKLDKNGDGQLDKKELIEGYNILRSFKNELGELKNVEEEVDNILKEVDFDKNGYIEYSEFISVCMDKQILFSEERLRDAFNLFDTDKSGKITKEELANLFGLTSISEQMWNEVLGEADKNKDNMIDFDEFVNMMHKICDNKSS

[6] = target: Plasmodium falciparum protein kinase 6 (PK6, PF3D7_1337100) (UniProt Q8IDW1); assay: PfPK6 kinase inhibitors, biochemical, TCAMS library (AID 1159586); conditions: recombinant PfPK6, Kinase-Glo ATP depletion luminescence
Sequence of Plasmodium falciparum protein kinase 6 (PK6, PF3D7_1337100) (Q8IDW1 1-305): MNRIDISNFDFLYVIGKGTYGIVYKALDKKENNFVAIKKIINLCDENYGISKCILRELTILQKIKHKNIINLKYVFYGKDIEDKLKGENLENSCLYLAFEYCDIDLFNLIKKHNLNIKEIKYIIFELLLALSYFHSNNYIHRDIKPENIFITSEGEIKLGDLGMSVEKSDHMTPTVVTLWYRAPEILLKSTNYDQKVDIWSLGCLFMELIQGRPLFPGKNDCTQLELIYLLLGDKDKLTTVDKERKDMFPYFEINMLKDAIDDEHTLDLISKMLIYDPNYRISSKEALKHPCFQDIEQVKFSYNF

[7] = target: Protein kinase 7 (PK7), Plasmodium falciparum 3D7 (PF3D7_0213400) (UniProt Q7YTF7); assay: inhibition of Plasmodium PK7 catalytic activity – biochemical, TCAMS antimalarial set, Kinase-Glo luminescence (AID 1159587); conditions: recombinant PfPK7, Kinase-Glo ATP depletion luminescence
Sequence of Protein kinase 7 (PK7), Plasmodium falciparum 3D7 (PF3D7_0213400) (Q7YTF7 1-343): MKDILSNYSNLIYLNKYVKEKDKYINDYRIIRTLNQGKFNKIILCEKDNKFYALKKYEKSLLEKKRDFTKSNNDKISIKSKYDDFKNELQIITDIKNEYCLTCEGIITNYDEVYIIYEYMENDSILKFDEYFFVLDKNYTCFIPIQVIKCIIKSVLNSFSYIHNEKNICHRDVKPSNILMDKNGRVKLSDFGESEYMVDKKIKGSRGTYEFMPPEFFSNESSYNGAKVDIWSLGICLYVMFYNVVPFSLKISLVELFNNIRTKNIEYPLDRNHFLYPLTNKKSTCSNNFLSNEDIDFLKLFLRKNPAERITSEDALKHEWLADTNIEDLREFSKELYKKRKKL

[8] = target: Calcium-dependent protein kinase 4 (Plasmodium falciparum (isolate 3D7)) (UniProt Q8IBS5); assay: PfCDPK4 kinase inhibitors, biochemical, TCAMS library (AID 1159588; cut-off not given, nearly all actives have IC50 up to about 0.91 µM); conditions: recombinant PfCDPK4, Kinase-Glo ATP depletion luminescence
Sequence of Calcium-dependent protein kinase 4 (Plasmodium falciparum (isolate 3D7)) (Q8IBS5 whole entry, looked up): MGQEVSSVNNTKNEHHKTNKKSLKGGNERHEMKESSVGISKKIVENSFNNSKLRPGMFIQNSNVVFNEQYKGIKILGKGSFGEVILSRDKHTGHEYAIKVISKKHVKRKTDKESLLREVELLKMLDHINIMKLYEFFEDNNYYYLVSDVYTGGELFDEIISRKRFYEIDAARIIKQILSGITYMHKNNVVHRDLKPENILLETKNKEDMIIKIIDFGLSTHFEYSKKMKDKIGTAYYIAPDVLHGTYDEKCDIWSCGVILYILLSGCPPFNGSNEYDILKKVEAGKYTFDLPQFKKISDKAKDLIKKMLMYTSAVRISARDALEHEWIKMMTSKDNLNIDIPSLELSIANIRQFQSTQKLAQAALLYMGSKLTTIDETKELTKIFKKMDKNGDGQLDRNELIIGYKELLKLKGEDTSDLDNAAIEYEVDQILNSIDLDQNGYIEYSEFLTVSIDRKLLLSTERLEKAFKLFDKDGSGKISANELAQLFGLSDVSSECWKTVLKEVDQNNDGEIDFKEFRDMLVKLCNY

| SMILES | growth inhibition [1] | inhibition [2] | inhibition [3] | growth inhibition [4] | outcome [5] | outcome [6] | outcome [7] | outcome [8] |
| --- | --- | --- | --- | --- | --- | --- | --- | --- |
| CCOC(=O)c1ccc(NC(=O)N(Cc2ccc(-c3ccc(CN4CCNCC4)cc3)cc2)Cc2cccnc2)cc1 | 34% (inactive) | 13% (inactive) | 2% (inactive) | 94% (active) | inactive | inactive | inactive | inactive |
| COc1cccc(NC(=O)Cn2c(C)c(C(=O)C(F)(F)F)c3ccccc32)c1 | 94% (active) | 2% (inactive) | -5% (inactive) | 97% (active) | inactive | inactive | inactive | inactive |
| CCN(CC)CCN(CCCc1ccc(-c2ccc(C(F)(F)F)cc2)cc1)C(=O)Cn1c(CCc2cccc(F)c2F)nc(=O)c2ccccc21 | 49% (inactive) | 37% (inactive) | 3% (inactive) | 101% (active) | inactive | inactive | inactive | inactive |
| CC(C)(C)c1ccc(CN2CCCCC(NC(=O)c3cc(-c4ccccc4F)cs3)C2)cc1 (configuration not stated) | 99% (active) | 6% (inactive) | 3% (inactive) | 101% (active) | inactive | inactive | inactive | inactive |
